The test system of this experiment is Vero E6 infected with SARS-CoV-2. Description: morphology score (similarity to uninfected cells); higher = more like uninfected cells. The conditions noted are these: 24 h.
For `O=C(Nc1ccc(-c2ccncc2)cc1)N[C@H](CO)c1ccccc1` (0.833333 µM), the morphology score is 0.489.

The compound `CC[C@H](c1ccc(O)cc1)[C@@H](CC)c1ccc(O)cc1` [hexestrol] (10 µM) came in with a morphology score of 0.143.

Regarding `Nc1cc(-c2ccncc2)c[nH]c1=O` [amrinone] (10 µM), the morphology score amounted to 0.00166.

In turn, `CCOC(=O)n1ccn(C)c1=S` [carbimazole] (10 µM) displayed a morphology score of 0.159.

In turn, `C[C@H]1C[C@H]2[C@@H]3CCC4=CC(=O)C=C[C@]4(C)[C@@]3(F)[C@@H](O)C[C@]2(C)[C@@]1(O)C(=O)CO` [betamethasone] (10 µM) had a morphology score of -0.0234.

`CCC(C)CCCC(=O)N[C@@H](CCN)C(=O)N[C@H](C(=O)N[C@@H](CCN)C(=O)N[C@H]1CCNC(=O)[C@H]([C@@H](C)O)NC(=O)[C@H](CCN)NC(=O)[C@H](CCN)NC(=O)[C@H](CC(C)C)NC(=O)[C@@H](CC(C)C)NC(=O)[C@H](CCN)NC1=O)[C@@H](C)O` (stereo not given in full) [colistin] (10 µM) gave a morphology score of 0.134.

`C[C@H](NCc1ccc(OCc2ccccc2F)cc1)C(N)=O` [priralfinamide] (10 µM) showed a morphology score of -0.175.

The compound `CCCCC[C@H](O)/C=C/[C@H]1[C@H](O)CC(=O)[C@@H]1CCCCCCC(=O)O` [alprostadil] (10 µM) yielded a morphology score of 0.11.

Take `CCCOC(=O)c1ccc(O)cc1` [propyl 4-hydroxybenzoate] (10 µM): the morphology score was -0.0462.

`CC(=O)[C@H]1CC[C@H]2[C@@H]3CC[C@H]4C[C@H](O)CC[C@]4(C)[C@H]3CC[C@]12C` [allopregnanolone] (10 µM) displayed a morphology score of 0.0997.

The values are drawn from the supplement of paper PMC13380429.
